The full ranking holds about 8,300 sequences; the median of “log2 fold change of degron read counts, EGFP-low vs EGFP+ sorted cells (limma voom), compound-induced degradation” is about -1.1, and the highest 2% start at about 3.2. What follows is part of a selection rich in the highest values, with near analogues and random picks from the rest.
T1: CRBN, Q96SW2
T1 chain: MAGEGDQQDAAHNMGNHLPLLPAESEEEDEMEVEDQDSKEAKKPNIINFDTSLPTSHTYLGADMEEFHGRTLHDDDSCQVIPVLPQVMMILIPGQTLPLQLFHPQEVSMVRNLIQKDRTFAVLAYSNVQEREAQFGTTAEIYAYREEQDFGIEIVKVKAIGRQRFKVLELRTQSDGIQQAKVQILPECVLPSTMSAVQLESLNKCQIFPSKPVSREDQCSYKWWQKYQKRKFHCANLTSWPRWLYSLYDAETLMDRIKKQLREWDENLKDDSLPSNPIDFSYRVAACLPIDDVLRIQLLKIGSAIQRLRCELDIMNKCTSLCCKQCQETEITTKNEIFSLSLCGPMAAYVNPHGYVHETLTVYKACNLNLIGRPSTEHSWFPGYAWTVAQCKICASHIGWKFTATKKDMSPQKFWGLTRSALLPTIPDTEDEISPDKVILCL


Biological target: T1, CRBN, Q96SW2
Test: log2 fold change of degron read counts, EGFP-low vs EGFP+ sorted cells (limma voom), compound-induced degradation; higher = more compound-induced degradation of the degron-EGFP fusion; degrons are variants of IKZF1/3 zinc finger 2; compound dose not given here
Conditions: Jurkat, 18 h
[1] = compound: compound 19 (5-tert-butyl-thalidomide)
[2] = compound: compound 22 (5-morpholino-thalidomide)
[3] = compound: compound 33 (diphenyl IMiD analogue)
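Note: pooled lentiviral library of zinc finger degron-EGFP fusions in mCherry-positive Jurkat cells, FACS-sorted after compound exposure, with degron abundance counted by next-generation sequencing.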

Row | Sequence | log2 fold change of degron read counts [1] | log2 fold change of degron read counts [2] | log2 fold change of degron read counts [3] | log2 fold change of degron read counts (compound: thalidomide)
1 | FRCPICGAPFTQKGNLLRHIKL [46F_47R_49P_50I_52G_53A_54P_55F_67L_, Q9UKT9] | 3.44 | 3.76 | 3.04 | 3.53
2 | FSCPICGAPFTQKGNLLRHIKL [46F_47S_49P_50I_52G_53A_54P_55F_67L_, Q9UKT9] | 3.29 | 2.92 | 2.02 | 2.62
3 | FNCPICGRPFTQKGNLLRHIKL [46F_47N_49P_50I_52G_53R_54P_55F_67L_, Q9UKT9] | 1.49 | 0.628 | 0.167 | 1.01
4 | FFCPICGAPFTQKGNLLRHIKL [46F_47F_49P_50I_52G_53A_54P_55F_67L_, Q9UKT9] | 3.92 | 3.44 | 2.55 | 2.09
5 | FKCPICGAPFTQKGNLLRHIKL [46F_47K_49P_50I_52G_53A_54P_55F_67L_, Q9UKT9] | 2.55 | 2.24 | -0.00355 | 2.87
6 | FFCPICGAFFTQKGNLLRHIKL [46F_47F_49P_50I_52G_53A_54F_55F_67L_, Q9UKT9] | 2.73 | 2.52 | 1.71 | 0.267
7 | FRCPICGADFTQKGNLLRHIKL [46F_47R_49P_50I_52G_53A_54D_55F_67L_, Q9UKT9] | -0.99 | -0.254 | 1.92 | 1.51
8 | FNCPICGAPFTQKGNLLRHIKL [46F_47N_49P_50I_52G_53A_54P_55F_67L_, Q9UKT9] | 3.48 | 3.2 | 1.92 | 2.43
9 | FFCPICGAMFTQKGNLLRHIKL [46F_47F_49P_50I_52G_53A_54M_55F_67L_, Q9UKT9] | 2.56 | 2.36 | 1.76 | 0.179
10 | FRCPQCGAPFTQKGNLLRHIKL [46F_47R_49P_50Q_52G_53A_54P_55F_67L_, Q9UKT9] | 0.857 | 2.89 | 2.7 | 2.5
11 | FECPICGAPFTQKGNLLRHIKL [46F_47E_49P_50I_52G_53A_54P_55F_67L_, Q9UKT9] | 2.46 | 0.3 | 2.23 | 2.98
12 | FNCPICGAMFTQKGNLLRHIKL [46F_47N_49P_50I_52G_53A_54M_55F_67L_, Q9UKT9] | 1.73 | 0.564 | 0.719 | 0.478
13 | FYCEICGRMFTQKGNLLRHIKL [46F_47Y_49E_50I_52G_53R_54M_55F_67L_, Q9UKT9] | 1.51 | 1.03 | 1.08 | -0.729
14 | FWCPQCGATFTQKGNLLRHIKL [46F_47W_49P_50Q_52G_53A_54T_55F_67L_, Q9UKT9] | -0.373 | 1.49 | 0.797 | -1.24
15 | FMCDQCGAAFTQKGNLLRHIKL [46F_47M_49D_50Q_52G_53A_54A_55F_67L_, Q9UKT9] | -1.96 | -2.12 | 0.439 | -2.32
16 | LYCNQCGFLCTQKGNLLRHIKL [46L_47Y_49N_50Q_52G_53F_54L_55C_67L_, Q9UKT9] | -1.29 | -1.42 | -1.67 | -1.29
17 | FECEICGRSFTQKGNLLRHIKL [46F_47E_49E_50I_52G_53R_54S_55F_67L_, Q9UKT9] | -2.51 | -3.16 | -1.24 | -1.32
18 | FNCEQCGAWFTQKGNLLRHIKL [46F_47N_49E_50Q_52G_53A_54W_55F_67L_, Q9UKT9] | -2.53 | -2.58 | -2.99 | -2.13

Row | Sequence | log2 fold change of degron read counts [1] | log2 fold change of degron read counts [2] | log2 fold change of degron read counts [3] | log2 fold change of degron read counts (compound: thalidomide)
19 | FLCDICGADFTQKGNLLRHIKL [46F_47L_49D_50I_52G_53A_54D_55F_67L_, Q9UKT9] | -2.36 | -3.49 | -2.12 | -2.22
20 | FHCPICGRNFTQKGNLLRHIKL [46F_47H_49P_50I_52G_53R_54N_55F_67L_, Q9UKT9] | -0.818 | -0.983 | -0.208 | -0.527
21 | FECEICGADFTQKGNLLRHIKL [46F_47E_49E_50I_52G_53A_54D_55F_67L_, Q9UKT9] | -1.96 | -2.74 | 0.273 | 0.225
22 | LVCPICGFNCTQKGNLLRHIKL [46L_47V_49P_50I_52G_53F_54N_55C_67L_, Q9UKT9] | -0.376 | 1.56 | 1.51 | 2.74
23 | LWCPICGFPCTQKGNLLRHIKL [46L_47W_49P_50I_52G_53F_54P_55C_67L_, Q9UKT9] | 1.54 | 1.47 | 1.88 | 1.22
24 | FICPICGHPFTQKGNLLRHIKL [46F_47I_49P_50I_52G_53H_54P_55F_67L_, Q9UKT9] | -1.76 | -0.823 | -0.563 | 0.027
25 | FICPICGAPFTQKGNLLRHIKL [46F_47I_49P_50I_52G_53A_54P_55F_67L_, Q9UKT9] | 1.94 | 3.65 | 2.52 | 3.16
26 | FACPICGAMFTQKGNLLRHIKL [46F_47A_49P_50I_52G_53A_54M_55F_67L_, Q9UKT9] | 2.8 | 1.12 | 0.702 | 0.265
27 | FQCPICGAFFTQKGNLLRHIKL [46F_47Q_49P_50I_52G_53A_54F_55F_67L_, Q9UKT9] | -1.33 | -0.0266 | 2.3 | 2.67
28 | FQCPICGAPFTQKGNLLRHIKL [46F_47Q_49P_50I_52G_53A_54P_55F_67L_, Q9UKT9] | 3.38 | 3.6 | 2.53 | 3.65
29 | FMCPICGADFTQKGNLLRHIKL [46F_47M_49P_50I_52G_53A_54D_55F_67L_, Q9UKT9] | -1.3 | -0.0353 | 2.99 | 1.23
30 | FACPICGADFTQKGNLLRHIKL [46F_47A_49P_50I_52G_53A_54D_55F_67L_, Q9UKT9] | 2.75 | 0.745 | 0.673 | 0.2
31 | FACPICGAPFTQKGNLLRHIKL [46F_47A_49P_50I_52G_53A_54P_55F_67L_, Q9UKT9] | 3.7 | 3.03 | 1.56 | 2.64
32 | FMCPICGAMFTQKGNLLRHIKL [46F_47M_49P_50I_52G_53A_54M_55F_67L_, Q9UKT9] | -0.414 | -0.22 | 1.72 | 0.511
33 | FICPICGADFTQKGNLLRHIKL [46F_47I_49P_50I_52G_53A_54D_55F_67L_, Q9UKT9] | -0.647 | 0.966 | 1.15 | 1.89
34 | FMCPICGAPFTQKGNLLRHIKL [46F_47M_49P_50I_52G_53A_54P_55F_67L_, Q9UKT9] | 3.36 | 3.49 | 3.09 | 2.98
35 | FQCPICGRPFTQKGNLLRHIKL [46F_47Q_49P_50I_52G_53R_54P_55F_67L_, Q9UKT9] | 0.103 | 1.27 | 0.384 | 2.92

Source: the supplement of paper PMC12645437, “Orthogonal IMiD-Degron Pairs Induce Selective Protein Degradation in Cells” (ACS Chemical Biology, 2025)
